# Results reported in PubChem BioAssay (Tox21).
# Several values for one entry are separate records, joined by “and”; a condition that tells them apart may be missing. Equal values may be shown once. Values without a mark were called inactive. Records with an inconclusive call do not appear. A call without a number means that no potency is given here. Activity calls are given as the source filed them. Unless noted, calls follow the shape of the dose curve; as a rule, active = well fitted curve in the direction sought with a large enough effect in the repeat runs; inconclusive = weak or mixed curves; inactive = no such curve, though single readings can be large; an effect the other way counts as inactive or inconclusive.
# What was measured:
# [1] = molecular target: Estrogen receptor (Homo sapiens) (UniProt P03372); assay: qHTS assay to identify small molecule antagonists of the estrogen receptor alpha (ER-alpha) signaling pathway using the BG1 cell line in the presence of 0.1 nM 17-beta-estradiol (AID 1259244); also: nearly all actives have a fitted effect of over 50% in size; also: potency is read from the fitted curve at half-maximal effect
# Estrogen receptor (Homo sapiens), sequence (P03372 whole entry, looked up): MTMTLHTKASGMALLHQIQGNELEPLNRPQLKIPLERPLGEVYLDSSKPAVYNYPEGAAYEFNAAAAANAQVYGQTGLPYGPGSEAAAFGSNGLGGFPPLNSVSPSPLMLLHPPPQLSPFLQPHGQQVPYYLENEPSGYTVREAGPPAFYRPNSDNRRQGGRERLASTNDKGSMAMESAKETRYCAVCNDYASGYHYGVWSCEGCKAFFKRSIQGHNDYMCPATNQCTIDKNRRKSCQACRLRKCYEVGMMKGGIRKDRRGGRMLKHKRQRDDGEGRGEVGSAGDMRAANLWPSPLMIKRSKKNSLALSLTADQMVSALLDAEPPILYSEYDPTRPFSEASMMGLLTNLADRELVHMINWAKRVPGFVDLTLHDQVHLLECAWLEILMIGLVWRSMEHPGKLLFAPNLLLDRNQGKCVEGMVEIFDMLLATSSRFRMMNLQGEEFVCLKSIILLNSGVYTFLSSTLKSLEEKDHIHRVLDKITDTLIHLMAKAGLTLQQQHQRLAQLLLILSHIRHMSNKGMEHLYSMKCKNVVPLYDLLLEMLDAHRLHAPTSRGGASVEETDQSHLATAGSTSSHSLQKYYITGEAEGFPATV
# In short: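 Luminescence after ONE-Glo (30 min, room temperature) measured ERE-luciferase activity in VM7Luc4E2 cells treated 22 h with compound and 0.1 nM final 17beta-estradiol as stimulator.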
# [2] = qHTS assay to identify small molecule HDAC inhibitors (AID 1259364); also: potency is read from the fitted curve at half-maximal effect;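 also: wild-type HCT-116 cells with endogenous class I/II HDAC activity; nearly all actives have a fitted effect of over 45% in size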; as to activity change, negative = inhibition: top concentration of the series differs between compounds
# In short: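 HCT-116 (wild type), 1,500 cells/well, overnight; compound 2 hr 37C 5% CO2; HDAC-Glo I/II reagent 30 min RT; luminescence readout.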
# [3] = qHTS assay to identify small molecule HDAC inhibitors - cell viability counter screen (AID 1259365); also: series mostly up to about 92 µM; nearly all actives have a fitted effect of over 50% in size
# In short: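 Following a 2hr exposure of overnight-plated wild-type HCT-116 cells to DMSO-delivered compounds, CellTiter-Glo was added and luminescence recorded after 30min at room temperature.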
# [4] = qHTS assay to identify small molecule agonists of the sonic hedgehog signaling (Shh) pathway - cell viability counter screen (AID 1259366); also: nearly all actives have a fitted effect of over 50% in size; also: potency is read from the fitted curve at half-maximal effect
# In short: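 After a 4hr attachment at 37C, NIH/3T3 cells bearing an integrated Gli1-driven luciferase reporter were dosed with compounds. Treatment lasted 24hr, with the final hour including CellTiter-Fluor for a fluorescence viability measurement.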
# [5] = qHTS assay to identify small molecule antagonists of the sonic hedgehog signaling (Shh) pathway - cell viability counter screen (AID 1259367); also: nearly all actives have a fitted effect of over 55% in size; also: potency is read from the fitted curve at half-maximal effect
# In short: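 Cytotoxicity was assessed in parallel with Shh reporter activity by measuring live-cell protease fluorescence (CellTiter-Fluor) in NIH/3T3 cells stably carrying Gli1-Luc, treated with compound under conditioned medium stimulation for 23 hr plus 1 hr reagent incubation.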
# [6] = qHTS assay to identify small molecule agonists of the sonic hedgehog signaling (Shh) pathway (AID 1259368; calls by dose curve;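 also: NIH/3T3-derived 3T3Gli1-Luc cells carrying a stable Gli1-driven firefly luciferase reporter; series mostly up to about 92 µM; nearly all actives have a fitted effect of over 15% in size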)
# In short: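 Read-out: firefly luciferase luminescence from a Gli1 response element reporter stably integrated in NIH/3T3-derived 3T3Gli1-Luc cells, measured 30 min at room temperature after reagent addition. Compound exposure lasted 24 hr at 37 C, 5% CO2.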
# [7] = qHTS assay to identify small molecule antagonists of the sonic hedgehog signaling (Shh) pathway (AID 1259369; calls by dose curve; also: nearly all actives have a fitted effect of over 45% in size; also: potency is read from the fitted curve at half-maximal effect)
# In short: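 Luminescence readout: firefly Luc under Gli1 response element in 3T3Gli1-Luc cells (NIH/3T3 clone). Antagonist mode, stimulation by conditioned medium; compound exposure 24hr at 37 C, 5% CO2.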
# [8] = molecular target: Estrogen receptor beta (Homo sapiens) (UniProt Q92731); assay: qHTS assay to identify small molecule agonists of the estrogen receptor beta (ER-beta) signaling pathway (AID 1259377; active = well fitted activation curve with a large enough effect in the signal ratio in the repeat runs, not every such curve was filed as active; the % refers to the signal ratio)
# Estrogen receptor beta (Homo sapiens), sequence (Q92731 whole entry, looked up): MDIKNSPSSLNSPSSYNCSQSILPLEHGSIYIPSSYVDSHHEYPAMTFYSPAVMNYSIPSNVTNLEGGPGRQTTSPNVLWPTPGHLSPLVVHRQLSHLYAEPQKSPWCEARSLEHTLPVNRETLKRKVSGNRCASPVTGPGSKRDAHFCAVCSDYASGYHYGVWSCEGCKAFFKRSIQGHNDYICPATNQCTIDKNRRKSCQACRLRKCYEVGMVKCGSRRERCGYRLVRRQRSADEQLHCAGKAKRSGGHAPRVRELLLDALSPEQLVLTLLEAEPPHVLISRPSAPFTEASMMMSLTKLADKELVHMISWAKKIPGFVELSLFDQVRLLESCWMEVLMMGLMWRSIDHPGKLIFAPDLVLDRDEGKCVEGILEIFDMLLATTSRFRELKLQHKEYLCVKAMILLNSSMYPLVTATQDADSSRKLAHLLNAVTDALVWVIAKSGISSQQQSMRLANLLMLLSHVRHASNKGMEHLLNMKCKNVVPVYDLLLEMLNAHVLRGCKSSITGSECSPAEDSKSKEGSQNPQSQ
# In short: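 In HEK293T cells bearing a UAS-beta-lactamase reporter under ER-beta control, DMSO-delivered compounds were incubated for 16 hr at 37C. Activity was detected as fluorescence 2 hours after LiveBLAzer B/G FRET substrate addition.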
structure (smiles),measurement,setting,value
CC(C)(C)C1=CC(=O)C=C(C(C)(C)C)C1=O,Potency,[1],inactive
same,Potency,[2],inactive
same,Potency,[3],inactive
same,Potency,[4],inactive
same,Potency,[5],inactive
same,Potency,[6],inactive
same,Potency,[7],inactive
same,Potency,[8],inactive
CCN(CC)CCCN(c1ccccc1)C1Cc2ccccc2C1,Potency,[1],inactive
same,Potency,[2],inactive
same,Potency,[3],inactive
same,Potency,[4],inactive
same,Potency,[5],inactive
same,Potency,[6],inactive
same,Potency,[7],15 µM (active)
same,Potency,[8],inactive
Cc1cncc(C)c1,Potency,[1],inactive
same,Potency,[2],inactive
same,Potency,[3],inactive
same,Potency,[4],inactive
same,Potency,[5],inactive
same,Potency,[6],inactive
same,Potency,[7],inactive
same,Potency,[8],inactive
COc1cccc(O)c1,Potency,[1],inactive
same,Potency,[2],inactive
same,Potency,[3],inactive
same,Potency,[4],inactive
same,Potency,[5],inactive
same,Potency,[6],inactive
same,Potency,[7],inactive
O=C1OC(=O)c2ccc3c4c(ccc1c24)C(=O)OC3=O,Potency,[1],inactive
same,Potency,[2],inactive
same,Potency,[3],inactive
same,Potency,[4],inactive
same,Potency,[5],inactive
same,Potency,[6],inactive
same,Potency,[7],inactive
CCCCCCCCCCCCOC(=O)c1cc(O)c(O)c(O)c1,Potency,[1],30.5 µM (active) and 34.4 µM (active)
same,Potency,[2],inactive
same,Potency,[3],inactive
same,Potency,[4],43.1 µM (active)
same,Potency,[5],34.2 µM (active) and 6.11 µM (active)
same,Potency,[7],1.21 µM (active) and 2.17 µM (active)
same,Potency,[8],inactive
CCc1c(C(=O)O)c(=O)cnn1-c1ccc(Cl)cc1,Potency,[1],inactive
same,Potency,[2],inactive
same,Potency,[3],inactive
same,Potency,[4],inactive
same,Potency,[5],inactive
same,Potency,[6],inactive
same,Potency,[7],inactive
same,Potency,[8],inactive
CCCCOC(=O)C(C)CC (stereo unspecified),Potency,[1],inactive
same,Potency,[2],inactive
same,Potency,[3],inactive
same,Potency,[4],inactive
same,Potency,[5],inactive
same,Potency,[6],inactive
same,Potency,[8],inactive
Cc1ccc2ccc3cccc4ccc1c2c34,Potency,[1],inactive
same,Potency,[2],inactive
same,Potency,[3],inactive
same,Potency,[4],inactive
same,Potency,[5],inactive
same,Potency,[6],inactive
same,Potency,[7],inactive
same,Potency,[8],inactive
Brc1ccccn1,Potency,[1],inactive
same,Potency,[2],inactive
same,Potency,[3],inactive
same,Potency,[4],inactive
same,Potency,[5],inactive
same,Potency,[6],inactive
same,Potency,[7],inactive
same,Potency,[8],inactive
C[C@]12CC[C@H]3C(=CCc4cc(O)ccc43)[C@@H]1CCC2=O,Potency,[1],inactive
same,Potency,[2],inactive
same,Potency,[3],inactive
same,Potency,[4],inactive
same,Potency,[6],inactive
same,Potency,[7],21.7 µM (active)
C=CC(=C)CC/C=C(\C)CCC=C(C)C,"activity change, negative = inhibition",[1],3.24% [at 19 µM]
same,"activity change, negative = inhibition",[2],8.2% [at 19 µM]
same,"activity change, negative = cytotoxicity",[3],3.69% [at 19 µM]
same,"viability change, negative = cytotoxic",[4],-6.51% [at 19 µM]
same,"viability change, negative = cytotoxic",[5],-4.46% [at 19 µM]
same,activity change,[6],"0.047% [at 18.9 µM, hits give high values]"
same,activation,[8],1.85% [at 19 µM]
CCOCN(C(=O)CS(=O)(=O)O)c1c(C)cccc1CC,Potency,[1],inactive
same,Potency,[2],inactive
same,Potency,[3],inactive
same,Potency,[4],inactive
same,Potency,[6],inactive
same,Potency,[7],inactive
same,Potency,[8],inactive
O=C(Nc1ccc(Cl)c(Cl)c1)c1cc(Cl)cc(Cl)c1O,Potency,[1],3.44 µM (active)
same,Potency,[2],1.22 µM (active)
same,Potency,[3],inactive
same,Potency,[6],inactive
same,Potency,[7],3.86 µM (active)
CC(C)C(=O)OCc1ccccc1,Potency,[1],inactive
same,Potency,[2],inactive
same,Potency,[3],inactive
same,Potency,[4],inactive
same,Potency,[5],inactive
same,Potency,[6],inactive
same,Potency,[7],inactive
same,Potency,[8],inactive
CCCCCCCCCCCCCOP(=O)(O)O,Potency,[1],inactive
same,Potency,[2],inactive
same,Potency,[3],inactive
same,Potency,[4],inactive
same,Potency,[6],inactive
same,Potency,[7],inactive
same,Potency,[8],inactive
NCCCCCCNCCCCCCN,Potency,[1],inactive
same,Potency,[2],inactive
same,Potency,[3],inactive
same,Potency,[6],inactive
CCc1cccc(CC)c1N(COC)C(=O)CS(=O)(=O)O,Potency,[1],inactive
same,Potency,[2],inactive
same,Potency,[3],inactive
same,Potency,[4],inactive
same,Potency,[5],inactive
same,Potency,[6],inactive
same,Potency,[7],inactive
same,Potency,[8],inactive
CC(=O)c1ccccc1N,Potency,[1],inactive
same,Potency,[2],inactive
same,Potency,[3],inactive
same,Potency,[4],inactive
same,Potency,[5],inactive
same,Potency,[6],inactive
same,Potency,[7],inactive
same,Potency,[8],inactive
CCOC(=O)COc1ccc(C)cc1,Potency,[1],inactive
same,Potency,[2],inactive
same,Potency,[3],inactive
same,Potency,[4],inactive
same,Potency,[6],inactive
same,Potency,[7],inactive
same,Potency,[8],inactive
ClC/C=C\CCl,Potency,[1],inactive
same,Potency,[2],inactive
same,Potency,[3],inactive
same,Potency,[4],inactive
same,Potency,[6],inactive
same,Potency,[7],inactive
CCCCN(CCCC)CCC(O)c1cc2c(Cl)cc(Cl)cc2c2cc(C(F)(F)F)ccc12 (stereo unspecified),Potency,[1],inactive
same,Potency,[2],inactive
same,Potency,[3],inactive
same,Potency,[4],inactive
same,Potency,[5],inactive
same,Potency,[6],inactive
same,Potency,[8],inactive
O=S(O)O,"activity change, negative = inhibition",[1],-4.06% [at 19 µM]
same,"activity change, negative = inhibition",[2],2.9% [at 19 µM]
same,"activity change, negative = cytotoxicity",[3],2.88% [at 19 µM]
same,"viability change, negative = cytotoxic",[4],2.93% [at 19 µM]
same,"viability change, negative = cytotoxic",[5],0.928% [at 19 µM]
same,activity change,[6],"-1.4% [at 18.9 µM, hits give high values]"
same,"activity change, negative = inhibition",[7],12.9% [at 19 µM]
same,activation,[8],-0.957% [at 19 µM]
c1ccc(Nc2cccc3ccccc23)cc1,Potency,[1],inactive
same,Potency,[2],inactive
same,Potency,[3],inactive
same,Potency,[4],inactive
same,Potency,[6],inactive
same,Potency,[7],30.6 µM (active)
same,Potency,[8],inactive
COC(=O)CC#N,Potency,[1],inactive
same,Potency,[2],inactive
same,Potency,[3],inactive
same,Potency,[4],inactive
same,Potency,[5],inactive
same,Potency,[6],inactive
same,Potency,[7],inactive
same,Potency,[8],inactive
CCCCCCCC/C=C\CCCCCCCC(=O)N(C)CC(=O)O,Potency,[1],inactive
same,Potency,[2],inactive
same,Potency,[3],inactive
same,Potency,[4],inactive
same,Potency,[6],inactive
same,Potency,[7],inactive
CC=O,Potency,[1],0.403 µM (active)
same,Potency,[2],inactive
same,Potency,[3],inactive
same,Potency,[4],28.6 µM (active)
same,Potency,[6],inactive
same,Potency,[7],0.0161 µM (active)
O=C(c1ccccc1)c1cc(Cl)ccc1O,Potency,[1],inactive
same,Potency,[2],inactive
same,Potency,[3],inactive
same,Potency,[4],inactive
same,Potency,[6],inactive
